Common to all, as to assay: NCI-60 one-dose screen, 48 h (100 = growth as untreated, 0 = no growth, -100 = all killed)
One test relates to NCI-H23 lung. Conditions: 10 µM unless noted.
The next test relates to NCI-H226 lung. Conditions: 10 µM unless noted.
The test system of another test is NCI-H322M lung. Conditions: 10 µM unless noted.
The test system of another test is HOP-62 NSCLC. Conditions: 10 µM unless noted.
The subject of the next test is NCI-H460 lung. The conditions noted are these: 10 µM unless noted.
For a further test, the system named is HOP-92 NSCLC. The conditions noted are these: 10 µM unless noted.
In another test the test system is NCI-H522 lung. The conditions noted are these: 10 µM unless noted.
A further test concerns A549/ATCC NSCLC. Conditions: 10 µM unless noted.
The test system of the next test is 786-0 renal. The conditions noted are these: 10 µM unless noted.
Another test has as its system COLO 205 colon. Conditions: 10 µM unless noted.
A further test concerns DU-145 prostate. Conditions: 10 µM unless noted.
The test system of the next test is K-562 leukemia. The conditions noted are these: 10 µM unless noted.
The subject of another test is MALME-3M melanoma. Conditions: 10 µM unless noted.
The next test relates to MDA-MB-231 breast. Conditions: 10 µM unless noted.
A further test concerns RXF 393 renal. The conditions noted are these: 10 µM unless noted.
The next test concerns SF-268 CNS. Conditions: 10 µM unless noted.
The next test has as its system SF-295 CNS. Conditions: 10 µM unless noted.
A further test has as its system SF-539 CNS. Conditions: 10 µM unless noted.
In a further test the test system is UACC-257 melanoma. Conditions: 10 µM.
The test system of a further test is M14 melanoma. The conditions noted are these: 10 µM unless noted.

About 83,000 compounds went through this panel and 20% of them were active in at least one assay; those are over-represented in the sample as a whole.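 Growth was measured after 48 h exposure to one concentration of compound in 96-well plates. Values under 10 count as active.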 A number with no mark means an inactive call. Active and inactive are the calls of the source.

For the molecule `COc1ccc(-c2nc(SCC(C)C)nc(N/N=C\c3cccc([N+](=O)[O-])c3)c2C#N)cc1`, the growth was 46.4% in the test with NCI-H23 lung; 38% in the test on NCI-H226 lung; 38.3% with NCI-H322M lung; 31.3% in the test with HOP-62 NSCLC; 14.1% in the test with NCI-H460 lung; 16.2% in the test with HOP-92 NSCLC. The growth in the test on NCI-H522 lung is 59.4%; in the test with A549/ATCC NSCLC, 24.8%; in the test with 786-0 renal it was 4.44% (active); in the test on COLO 205 colon it was 85.8%; in the test with DU-145 prostate it was 70.5%; in the test on K-562 leukemia, 57.1%. Also, the growth is 48.1% in the test with MALME-3M melanoma; 30.5% in the test on MDA-MB-231 breast; 18.1% in the test with RXF 393 renal; 43.6% with SF-268 CNS; 52.7% with SF-295 CNS; 8.02% (active) in the test on SF-539 CNS. The growth in the test on UACC-257 melanoma was 89%; in the test with M14 melanoma, 76.9%.
As to `CC1=C2C(=C[C@@](C)(COS(N)(=O)=O)[C@@H]2O)C(=O)[C@](C)(O)C12CC2`, the growth was 23.6% in the test on NCI-H23 lung; 85.8% in the test with NCI-H226 lung; 74.4% in the test with NCI-H322M lung; 45.7% with HOP-62 NSCLC; 7.04% (active) with NCI-H460 lung; 43.8% in the test with HOP-92 NSCLC. Also, the growth is 70.5% in the test with NCI-H522 lung; 21.2% in the test with A549/ATCC NSCLC; 79.4% in the test on 786-0 renal; 47.7% with COLO 205 colon; 15.3% with DU-145 prostate; 97.2% with K-562 leukemia. The growth in the test on MALME-3M melanoma was 88.3%; with MDA-MB-231 breast, 83%; in the test with RXF 393 renal it was -30.2% (active); in the test with SF-268 CNS, 32.2%; with SF-295 CNS it was 20.5%; in the test on SF-539 CNS, 64.9%. For the same molecule, the growth in the test with UACC-257 melanoma was 89.3%; with M14 melanoma it was 76.7%.
Regarding `CN(C)c1ncc(/C=C2\SC(=S)N(Cc3ccccc3Cl)C2=O)s1`, the growth in the test on NCI-H23 lung is 80.4%; in the test on NCI-H226 lung it was 83.8%; in the test with NCI-H322M lung, 80.5%; in the test on HOP-62 NSCLC it was 88.5%; in the test on NCI-H460 lung, 29.1%; in the test on HOP-92 NSCLC, 94.7%. Also, the growth is 77.9% in the test with NCI-H522 lung; 63.9% with A549/ATCC NSCLC; 67.3% in the test on 786-0 renal; 91.8% in the test on COLO 205 colon; 97.8% in the test with DU-145 prostate; 68% in the test on K-562 leukemia. Also, the growth is 109% with MALME-3M melanoma; 83.9% in the test on MDA-MB-231 breast; 107% in the test with RXF 393 renal; 94.3% in the test with SF-268 CNS; 66.4% in the test with SF-295 CNS; 74.5% in the test on SF-539 CNS. The growth in the test with UACC-257 melanoma was 98.5%; in the test with M14 melanoma, 94.1%.
`C[C@@H]1C[C@H]2C(=O)OCC(NC(=O)[C@H](Cc3cc(F)cc(F)c3)NC(=O)Nc3ccc(Cl)cc3F)C(=O)N3CCC[C@H]3C(=O)N3CCCC[C@H]3C(=O)N[C@@H](C)C(=O)N2C1` (stereo not given in full): the growth was 37.9% in the test on NCI-H23 lung; -4.62% (active) with NCI-H226 lung; 48.3% in the test with NCI-H322M lung; 39.1% in the test on HOP-62 NSCLC; 14.8% in the test on NCI-H460 lung; 9.65% (active) with HOP-92 NSCLC. Further, the growth with NCI-H522 lung is 17.2%; with A549/ATCC NSCLC it was 25.1%; with 786-0 renal, 33.6%; in the test on COLO 205 colon it was -9.71% (active); in the test with DU-145 prostate it was 24.7%; in the test on K-562 leukemia, 19.3%. The growth was 35.9% with MALME-3M melanoma; 27.3% with MDA-MB-231 breast; -12.6% (active) in the test on RXF 393 renal; 29.8% in the test with SF-268 CNS; 8.11% (active) in the test with SF-295 CNS; 32.1% in the test on SF-539 CNS. Further, the values for the growth with UACC-257 melanoma and in the test with M14 melanoma were 17.2% and 19%, respectively.
In the case of `Oc1ccc(CSc2nnc(-c3ccncc3)o2)c2cccnc12`, the growth in the test with NCI-H23 lung was 17.7%; in the test with NCI-H226 lung, 22.7%; in the test with NCI-H322M lung, 39.4%; with HOP-62 NSCLC it was 12.3%; in the test on NCI-H460 lung, 4.37% (active); in the test on HOP-92 NSCLC, -20.8% (active). Besides, the growth was 11.6% in the test with NCI-H522 lung; 15.4% with A549/ATCC NSCLC; 31.3% in the test with 786-0 renal; 68.4% in the test with COLO 205 colon; 26% in the test with DU-145 prostate; 14.7% in the test on K-562 leukemia. For the same molecule, the growth with MALME-3M melanoma was 2.27% (active); with MDA-MB-231 breast, 24.5%; in the test on RXF 393 renal it was 7.2% (active); with SF-268 CNS it was 26.3%; with SF-295 CNS it was 3.07% (active); in the test with SF-539 CNS, 18%. For the same molecule, the growth in the test on UACC-257 melanoma is -2.73% (active); in the test on M14 melanoma, 25.4%.
As to `C=C(C)[C@@H]1CC[C@]2(C(=O)NCCCN(CCC#N)CCC#N)CC[C@]3(C)[C@H](CC[C@@H]4[C@@]5(C)CCC(=O)C(C)(C)[C@@H]5CC[C@]43C)[C@@H]12`, the growth is 93.6% in the test on NCI-H23 lung; 94% in the test with NCI-H226 lung; 103% with NCI-H322M lung; 97.9% in the test on HOP-62 NSCLC; 101% in the test on NCI-H460 lung; 102% in the test with HOP-92 NSCLC. Further, the growth is 91.6% in the test on NCI-H522 lung; 97.3% with A549/ATCC NSCLC; 101% in the test with 786-0 renal; 109% with COLO 205 colon; 109% in the test on DU-145 prostate; 88.4% in the test on K-562 leukemia. The growth with MALME-3M melanoma is 102%; in the test on MDA-MB-231 breast, 99.4%; with RXF 393 renal, 92.9%; in the test on SF-268 CNS, 99.2%; with SF-295 CNS it was 97.1%; in the test with SF-539 CNS, 99.7%. Moreover, the growth in the test with UACC-257 melanoma is 105%; in the test on M14 melanoma, 101%.
As to `COc1cc(/C=N/n2cnc3oc(-c4ccccc4)cc3c2=N)cc(CN2CCCC2)c1O`, the growth in the test on NCI-H23 lung is 103%; with NCI-H226 lung it was 90.5%; in the test with NCI-H322M lung, 96.7%; in the test with HOP-62 NSCLC it was 85.5%; in the test with NCI-H460 lung it was -58.6% (active); with HOP-92 NSCLC, 77.9%. Moreover, the growth is 96.4% in the test on NCI-H522 lung; 64.7% in the test with A549/ATCC NSCLC; -81% (active) in the test on 786-0 renal; 11.8% in the test on COLO 205 colon; 7.65% (active) in the test with DU-145 prostate; 0.0184% (active) in the test on K-562 leukemia. Further, the growth in the test on MALME-3M melanoma is -45% (active); with MDA-MB-231 breast, -70% (active); in the test on RXF 393 renal it was 15.7%; in the test on SF-268 CNS, 88.6%; in the test with SF-295 CNS, 90.5%; with SF-539 CNS, 93.5%. Also, the results for the growth in the test on UACC-257 melanoma and with M14 melanoma were 109% and 14.1%, respectively.
In the case of `Cc1nn(-c2ccc(Br)cc2)c2nc(CCl)[nH]c(=O)c12`, the growth was 103% in the test with NCI-H23 lung; 102% in the test with NCI-H226 lung; 104% with NCI-H322M lung; 98.5% in the test with HOP-62 NSCLC; 109% with NCI-H460 lung; 101% in the test on HOP-92 NSCLC. For the same molecule, the growth in the test with NCI-H522 lung was 85.5%; in the test with A549/ATCC NSCLC it was 96.9%; with 786-0 renal, -88.8% (active); in the test with COLO 205 colon, 103%; in the test with DU-145 prostate, 110%; in the test on K-562 leukemia, 75.6%. Besides, the growth with MALME-3M melanoma was 106%; in the test with MDA-MB-231 breast, 94.1%; in the test with RXF 393 renal it was 119%; with SF-268 CNS, 99.4%; with SF-295 CNS, 100%; with SF-539 CNS, 77%. Besides, the growth in the test with UACC-257 melanoma and in the test with M14 melanoma was 101% each time.

For the origin of these results see PubChem BioAssay (NCI).
